Measurements published in article PMC5540273 (PLoS ONE, 2017).

Tested on: GRK1
Details: concentration: 1 μM, replicates: in singlicate; n = 1
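Also: KINOMEscan kinase panel screen.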

Compound	%Inh [%]
O=C(NCCNc1ccnc(Nc2ccc(F)cc2)n1)c1cc2ccccc2s1 [GSK1379874]	0
Cc1nnc(-c2ccc3occ(-c4ccc(C(C)O)cc4)c3c2)o1 (centres unmarked)	0
NS(=O)(=O)CCc1cccc(Nc2nccc(-c3c(-c4cccc(NC(=O)c5c(F)cccc5F)c4)nn4ccccc34)n2)c1 [GSK336735]	0
NS(=O)(=O)c1cccc(-c2ccc3nccc(-c4cccc(S(N)(=O)=O)c4)c3c2)c1 [GW867253]	27
Cc1nnc(-c2ccc(C)c(-c3ccc(C(=O)Nc4ccc(NS(C)(=O)=O)cc4)cc3)c2)o1 [GW702865]	0
Cl.Nc1ncnc2occ(-c3ccc(NC(=O)Nc4cc(C(F)(F)F)ccc4F)cc3)c12 [SB-707548]	12
O=C(NCCCN1CCOCC1)c1cccc(Nc2nccc(Nc3ccc(Oc4ccccc4)cc3)n2)c1 [GW663929]	8
O=C(c1ccc(-c2cc(-c3c[nH]nc3-c3ccccn3)ccn2)cc1)N1CCOCC1 [GW812171]	26
CN1c2ccc(NCc3ccc(F)cc3)cc2-c2c(cnn2C)S1(=O)=O	11
Cc1nnc(-c2ccc3ncc(-c4ccc(S(C)=O)cc4)n3c2)o1 (centres unmarked)	9
COc1cc2ncn(-c3cc(OCc4sccc4Cl)c(C(N)=O)s3)c2cc1OC [GSK448459]	0
[2H]C([2H])(c1cccc(C(F)(F)F)c1C)n1ccn2c(=O)nc(N3CCOCC3)cc12 [GSK2336394]	0
Cl.Oc1cccc(Nc2ccnc3cc(-c4ccncc4)ccc23)c1 [GW494601]	0
CCc1nc(-c2cccc(C)c2)c(-c2ccnc(NCc3ccccc3)c2)s1	9
CN(C(=O)c1ccc(-c2cc(-c3c[nH]nc3-c3ccccn3)ccn2)cc1)C1CCOCC1 [GW810083]	10
O=C(NOCC1CC1)c1ccc(F)c(F)c1Nc1ccc(I)cc1Cl	0
N#Cc1ccc(-c2cc(-c3c[nH]nc3-c3ccccn3)ccn2)cc1 [GW693028]	0
CN1c2ccc(CNc3ccc(F)cc3)cc2-c2c(cnn2C)S1(=O)=O	10

Compound	%Inh [%]
O=c1cc(N2CCOCC2)nc2n(Cc3cccc(C(F)(F)F)c3)ccn12 [GSK2297543]	0
O=C(NCCNc1ccnc(Nc2ccc(F)cc2)n1)Nc1ccccc1F [GSK1379880]	0
COc1cc2c(cc1OC[C@@H](O)CO)ncc1c3ccc(C#N)cc3[nH]c21	16
CCCCCc1nc2c(N)ncnc2n1CCCCC [SKF-97255]	38
O=C(Nc1cccc(-c2nn3ncccc3c2-c2ccnc(Nc3cccc(C(F)(F)F)c3)n2)c1)c1c(F)cccc1F [GSK299495]	6
O=c1cc(N2CCOCC2)nc2n(Cc3cccc4ccccc34)ccn12 [GSK2333389]	13
Cc1c(Cn2c(C)nn3c(=O)cc(N4CCOC(C)C4)nc23)cccc1C(F)(F)F (centres unmarked) [GSK2344444]	1
O=C1NC(=O)C(N2CCc3ccccc32)=C1c1cccc(Cl)c1 [SB-408010]	53
N#Cc1c(N2CCOCC2)sc(-c2ccn[nH]2)c1-c1ccc(Cl)cc1	15
Cn1cc(-c2ccc3c(c2)CCN3C(=O)Cc2ccccc2Cl)c2c(N)ncnc21 [GSK2608885]	0
COc1cc(Nc2nccc(N3CCC(NC(=O)c4cccc(NC(C)=O)c4)C3)n2)cc(OC)c1OC (centres unmarked) [GSK1379754]	0
COc1ccc(S(=O)(=O)NC2CCN(c3cc(C)nc(Nc4cccc(C#N)c4)n3)CC2)cc1.O=C(O)C(F)(F)F [GSK1653539]	0
COc1cc2c(cc1OCCN1CCN(C)CC1)ncc1c3ccc(C#N)cc3[nH]c21	32
O=C(Nc1n[nH]c2cc(-c3cccc(F)c3)ccc12)C1CC1 [SB-735464]	14
Cc1cccc(-c2nc(Nc3ccc4ncsc4c3)c3ccccc3n2)n1 [GW867588]	0
Nc1nccc(-c2c(-c3ccc(F)cc3)ncn2C2CCN(CC(F)(F)F)CC2)n1 [SB-236560]	18
COc1ccc(Nc2nccc(N3CCC(NC(=O)Nc4cccc(C(C)=O)c4)C3)n2)cc1 (centres unmarked) [GSK1379731]	0
